Unmarked numbers belong to inactive results. Records with an inconclusive call do not appear. Activity calls are given as the source filed them. Unless noted, calls follow the shape of the dose curve; as a rule, active = well fitted curve in the direction sought with a large enough effect in the repeat runs; inconclusive = weak or mixed curves; inactive = no such curve, though single readings can be large; an effect the other way counts as inactive or inconclusive.

Here are results for 8 compounds from PubChem BioAssay (Tox21).

Assay [1] is described as follows: qHTS assay to identify small molecule antagonists of the androgen receptor (AR) signaling pathway using the MDA cell line in the presence of 0.5 nM R1881 - cell viability counter screen (AID 1259242). Also: nearly all actives have a fitted effect of over 45% in size. In outline: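 Viability of MDA-kb2 cells was multiplexed with the luciferase AR readout; after 16 hr with compounds and R1881 at 0.5 nM final, CellTiter-Fluor fluorescence was recorded.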
A general note: In qHTS, concentration-response curves come from the screen itself.

Assay [2] deals with Androgen receptor (Homo sapiens) (UniProt P10275). The assay is described as follows: qHTS assay to identify small molecule antagonists of the androgen receptor (AR) signaling pathway using the MDA cell line in the presence of 0.5 nM R1881 (AID 1259243). Also: nearly all actives have a fitted effect of over 50% in size. Summed up:
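Reporter cells cultured without CO2 receive test chemicals, then 0.5 nM R1881 final; after 16 hr at 37C, ONE-Glo is added and light output recorded.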

Assay [3] in a line: qHTS assay to identify small molecule HDAC inhibitors (AID 1259364).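 Also: wild-type HCT-116 cells with endogenous class I/II HDAC activity; top concentration of the series differs between compounds; nearly all actives have a fitted effect of over 45% in size.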 In outline:
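Read-out: luminescence of HDAC-Glo I/II reagent, 30 min RT, reflecting class I/II deacetylase activity in whole HCT-116 cells pre-exposed 2 h to DMSO-dissolved compounds.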

Assay [4] in a line: qHTS assay to identify small molecule HDAC inhibitors - cell viability counter screen (AID 1259365). Also: series mostly up to about 92 µM; nearly all actives have a fitted effect of over 50% in size. In outline: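 Following a 2hr exposure of overnight-plated wild-type HCT-116 cells to DMSO-delivered compounds, CellTiter-Glo was added and luminescence recorded after 30min at room temperature.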
A short description of assay [5]: qHTS assay to identify small molecule agonists of the sonic hedgehog signaling (Shh) pathway - cell viability counter screen (AID 1259366). Also: nearly all actives have a fitted effect of over 50% in size. Also: potency is read from the fitted curve at half-maximal effect. In outline: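 After a 4hr attachment at 37C, NIH/3T3 cells bearing an integrated Gli1-driven luciferase reporter were dosed with compounds. Treatment lasted 24hr, with the final hour including CellTiter-Fluor for a fluorescence viability measurement.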

Assay [6] in a line: qHTS assay to identify small molecule antagonists of the sonic hedgehog signaling (Shh) pathway - cell viability counter screen (AID 1259367). Also: nearly all actives have a fitted effect of over 55% in size. In outline: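 NIH/3T3-derived Gli1-Luc reporter cells (2,000 per well) rested 4 hr at 37 C, then received DMSO compounds plus conditioned medium. After 23 hr of treatment, CellTiter-Fluor was added for 1 hr at 37C and fluorescence read.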

Assay [7] can be described thus: qHTS assay to identify small molecule agonists of the sonic hedgehog signaling (Shh) pathway (AID 1259368; calls by dose curve;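 also: NIH/3T3-derived 3T3Gli1-Luc cells carrying a stable Gli1-driven firefly luciferase reporter; series mostly up to about 92 µM; nearly all actives have a fitted effect of over 15% in size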). In outline: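 A Gli1 transcriptional response element controlled firefly luciferase in 3T3Gli1-Luc cells. Compounds and a positive control were added 4 hr after plating, and cells were incubated a further 24 hr at 37 C before luminescence detection.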
Assay [8] in a line: qHTS assay to identify small molecule antagonists of the sonic hedgehog signaling (Shh) pathway (AID 1259369; calls by dose curve; also: nearly all actives have a fitted effect of over 45% in size). Summed up: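 For antagonist detection, the reporter line received test compounds together with conditioned medium, incubated 24hr at 37 C, 5% CO2, then luminescence was recorded following 30min room-temperature luciferase reagent incubation.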
In assay [9] the target is Estrogen receptor beta (Homo sapiens) (UniProt Q92731). Description: qHTS assay to identify small molecule agonists of the estrogen receptor beta (ER-beta) signaling pathway (AID 1259377; active = well fitted activation curve with a large enough effect in the signal ratio in the repeat runs, not every such curve was filed as active; the % refers to the signal ratio). Summed up: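 In HEK293T cells bearing a UAS-beta-lactamase reporter under ER-beta control, DMSO-delivered compounds were incubated for 16 hr at 37C. Activity was detected as fluorescence 2 hours after LiveBLAzer B/G FRET substrate addition.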

Assay [10] has the same target. Description: qHTS assay to identify small molecule antagonists of the estrogen receptor beta (ER-beta) signaling pathway (AID 1259378; active = well fitted inhibition curve with a large enough effect in the signal ratio in the repeat runs, not every such curve was filed as active; the % refers to the signal ratio). Summed up: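 ER-beta-UAS-bla HEK293T (GripTite) cells in 2% charcoal-stripped FBS medium were preincubated 6 hr at 37C, dosed with compound, then stimulated with 1 nM E2 (final) for 16 hr; beta-lactamase reporter read by B/G FRET fluorescence after 2 hr substrate loading.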

A short description of assay [11]: qHTS assay to identify small molecule agonists of the androgen receptor (AR) signaling pathway in the presence of an antagonist - cell viability counter screen (AID 1259379).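 Also: MDA-kb2 human breast cancer cells carrying an MMTV luciferase reporter; series mostly up to about 92 µM; nearly all actives have a fitted effect of over 25% in size.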 In outline:
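Seed MDA-kb2 at 3,000 cells/well; incubate 5 hr, 37C, 0% CO2. Add nilutamide to 3.0uM final, then pin compounds at 15 concentrations. Incubate 16 hr. Add CellTiter-Fluor at 15 hr, read fluorescence after 1 hr.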

Assay [12] is described as follows: qHTS assay to identify small molecule agonists of the estrogen receptor beta (ER-beta) signaling pathway - cell viability counter screen (AID 1259380). Also: nearly all actives have a fitted effect of over 30% in size. Summed up:
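CellTiter-Glo read, 30 min RT, same wells as bla assay; cells ER-beta-UAS-bla HEK293T; 16 hr compound, 37C; medium 2% charcoal-stripped FBS.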

The target in assay [13] is Androgen receptor (Homo sapiens) (UniProt P10275). The assay is described as follows: qHTS assay to identify small molecule agonists of the androgen receptor (AR) signaling pathway in the presence of an antagonist (AID 1259381; calls by dose curve; also: nearly all actives have a fitted effect of over 15% in size). Summed up:
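Test compounds at 15 concentrations were incubated for 16hr with MDA-kb2 reporter cells in presence of 3.0uM nilutamide (final). Signal: ONE-Glo luciferase luminescence.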

Assay [14] can be described thus: qHTS assay to identify small molecule antagonists of the estrogen receptor beta (ER-beta) signaling pathway - cell viability counter screen (AID 1259382). Also: series mostly up to about 92 µM; nearly all actives have a fitted effect of over 55% in size. Summed up:
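In this multiplexed counter screen, cells were seeded at 2,000 per well in medium with 2% charcoal-stripped FBS and incubated 6 hr before compound and 1nM final E2 were added. Sixteen hours later, ATP-based luminescence reported viability.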

Assay [15] can be described thus: qHTS assay to identify small molecule agonists or antagonists of the thyroid stimulating hormone receptor (TSHR) signaling pathway - wild type cell line counter screen (AID 1259384; calls by dose curve). In outline:
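Wild-type HEK293 cells were plated 18 h at 37 C/5% CO2, pin-dosed with compound plus Ro20-1724 medium, held 30 min at room temperature, then given cAMP-d2 and anti-cAMP-cryptate; fluorescence was read after 1 h. Fifteen concentrations, triplicate.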

The target in assay [16] is Thyrotropin receptor (Homo sapiens) (UniProt P16473). Description: qHTS assay to identify small molecule antagonists of the thyroid stimulating hormone receptor (TSHR) signaling pathway (AID 1259385; calls by dose curve; also: nearly all actives have a fitted effect of over 20% in size). In outline:
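TSHR-HEK293 cells were plated and held 18 h at 37C/5% CO2, then given compound plus Ro20-1724 and stimulated with TSH at 1.5 ng/mL final. After 30 min at room temperature, cAMP was detected with cAMP-d2/anti-cAMP-cryptate (1 h) by fluorescence.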

Assay [17] can be described thus: qHTS assay to identify small molecule agonists of the estrogen receptor alpha (ER-alpha) signaling pathway in the presence of an antagonist - cell viability counter screen (AID 1259386).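 Also: cells exposed to compounds for 22 h at 37 °C before the viability read; nearly all actives have a fitted effect of over 30% in size.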 Also: potency is read from the fitted curve at half-maximal effect. In outline:
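Viability counter screen using VM7Luc4E2 (full-length ER-alpha, four ERE-luciferase). The cells were treated with compounds alongside ICI-182,780 10.0nM for 22hr, and live-cell protease fluorescence was quantified with CellTiter-Fluor.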

Assay [18] concerns the target Estrogen receptor (Homo sapiens) (UniProt P03372). The assay is described as follows: qHTS assay to identify small molecule antagonists of the estrogen receptor alpha (ER-alpha) signaling pathway using the BG1 cell line in the presence of 0.1 nM 17-beta-estradiol (AID 1259244). Also: nearly all actives have a fitted effect of over 50% in size. Summed up:
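Estradiol at 0.1 nM (final) stimulates the endogenous ER-alpha of VM7Luc4E2 cells carrying an ERE-driven luciferase; compounds are co-incubated 22 h at 37C and luciferase output quantified by luminescence.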

Assay [19] can be described thus: qHTS assay to identify small molecule phospholipidosis (PLD) inducers (AID 1259344; active = well fitted curve in the direction sought with a large enough effect; an effect the other way counts as inactive or inconclusive). Summed up:
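HepG2 cells on collagen I, attached 4 h at 37 C, were co-treated with compound and LipidTOX Red dye for 24 h at 37 C, then fixed with paraformaldehyde plus Hoechst 33342 and imaged by high-content microscopy for phospholipid accumulation.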

For assay [20], the target named is Estrogen receptor (Homo sapiens) (UniProt P03372). The assay is described as follows: qHTS assay to identify small molecule agonists of the estrogen receptor alpha (ER-alpha) signaling pathway in the presence of an antagonist (AID 1259383; calls by dose curve; also: top concentration of the series differs between compounds; nearly all actives have a fitted effect of over 15% in size). In outline: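 Stably transfected VM7Luc4E2 reporter cells, kept 5 days in charcoal-stripped serum, received ICI-182,780 at 10.0nM final before compound addition. Following 22hr incubation at 37C and 5% CO2, luciferase signal was read by luminescence.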
Estrogen receptor (Homo sapiens), sequence (P03372 whole entry, looked up): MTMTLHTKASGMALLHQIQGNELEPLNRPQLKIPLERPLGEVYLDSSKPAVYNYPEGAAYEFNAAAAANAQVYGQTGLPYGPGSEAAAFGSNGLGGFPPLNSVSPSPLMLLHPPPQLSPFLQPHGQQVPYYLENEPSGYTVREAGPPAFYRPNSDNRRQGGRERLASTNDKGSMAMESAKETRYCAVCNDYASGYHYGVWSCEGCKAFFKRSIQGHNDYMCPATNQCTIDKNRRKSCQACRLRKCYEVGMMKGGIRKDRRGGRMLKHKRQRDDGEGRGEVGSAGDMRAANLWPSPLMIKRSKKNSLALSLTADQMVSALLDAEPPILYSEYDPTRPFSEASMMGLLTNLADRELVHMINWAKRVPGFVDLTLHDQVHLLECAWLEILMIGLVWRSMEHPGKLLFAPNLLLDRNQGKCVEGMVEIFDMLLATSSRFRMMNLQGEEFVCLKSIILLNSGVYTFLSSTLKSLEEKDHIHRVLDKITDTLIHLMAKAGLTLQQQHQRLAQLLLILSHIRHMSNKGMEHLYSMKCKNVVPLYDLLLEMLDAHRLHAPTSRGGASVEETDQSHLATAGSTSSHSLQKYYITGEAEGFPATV

Estrogen receptor beta (Homo sapiens), sequence (Q92731 whole entry, looked up): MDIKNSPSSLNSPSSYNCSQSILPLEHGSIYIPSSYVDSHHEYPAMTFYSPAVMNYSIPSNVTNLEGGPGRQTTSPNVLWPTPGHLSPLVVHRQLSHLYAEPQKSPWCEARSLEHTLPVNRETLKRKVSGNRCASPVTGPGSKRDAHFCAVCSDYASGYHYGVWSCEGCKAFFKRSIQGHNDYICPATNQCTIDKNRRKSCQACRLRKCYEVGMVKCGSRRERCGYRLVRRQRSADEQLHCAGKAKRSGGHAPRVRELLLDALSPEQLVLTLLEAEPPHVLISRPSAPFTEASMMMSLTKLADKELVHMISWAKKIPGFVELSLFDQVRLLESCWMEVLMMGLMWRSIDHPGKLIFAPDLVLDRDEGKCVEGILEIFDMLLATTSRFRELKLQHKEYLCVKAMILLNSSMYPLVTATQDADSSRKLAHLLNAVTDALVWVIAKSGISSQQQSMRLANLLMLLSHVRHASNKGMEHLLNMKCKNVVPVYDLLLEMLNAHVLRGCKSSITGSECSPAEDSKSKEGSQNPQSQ
Androgen receptor (Homo sapiens), sequence (P10275 whole entry, looked up): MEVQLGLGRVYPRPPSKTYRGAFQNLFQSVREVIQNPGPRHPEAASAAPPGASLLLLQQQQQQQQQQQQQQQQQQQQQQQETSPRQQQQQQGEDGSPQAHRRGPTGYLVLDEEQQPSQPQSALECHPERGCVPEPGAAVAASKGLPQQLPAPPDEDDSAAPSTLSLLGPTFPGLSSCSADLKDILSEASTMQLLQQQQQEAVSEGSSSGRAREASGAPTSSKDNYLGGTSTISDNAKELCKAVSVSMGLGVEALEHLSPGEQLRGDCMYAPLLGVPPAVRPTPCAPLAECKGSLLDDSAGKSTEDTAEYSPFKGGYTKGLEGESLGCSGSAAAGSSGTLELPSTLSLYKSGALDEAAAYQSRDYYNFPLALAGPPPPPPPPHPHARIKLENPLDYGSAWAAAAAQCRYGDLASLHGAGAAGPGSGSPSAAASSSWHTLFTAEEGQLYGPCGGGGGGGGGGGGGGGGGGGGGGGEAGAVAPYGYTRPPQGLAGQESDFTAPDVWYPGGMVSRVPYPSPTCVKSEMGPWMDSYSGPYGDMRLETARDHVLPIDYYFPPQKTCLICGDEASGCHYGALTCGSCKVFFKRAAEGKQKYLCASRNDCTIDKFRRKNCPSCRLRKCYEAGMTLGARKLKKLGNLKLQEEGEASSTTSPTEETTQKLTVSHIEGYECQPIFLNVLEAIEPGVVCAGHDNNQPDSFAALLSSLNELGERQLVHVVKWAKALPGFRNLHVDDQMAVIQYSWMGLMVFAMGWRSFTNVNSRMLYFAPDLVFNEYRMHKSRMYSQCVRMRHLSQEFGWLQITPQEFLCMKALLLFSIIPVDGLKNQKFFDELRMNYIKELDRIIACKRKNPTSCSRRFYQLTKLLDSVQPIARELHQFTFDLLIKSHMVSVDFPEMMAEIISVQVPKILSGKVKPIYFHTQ
Thyrotropin receptor (Homo sapiens), sequence (P16473 whole entry, looked up): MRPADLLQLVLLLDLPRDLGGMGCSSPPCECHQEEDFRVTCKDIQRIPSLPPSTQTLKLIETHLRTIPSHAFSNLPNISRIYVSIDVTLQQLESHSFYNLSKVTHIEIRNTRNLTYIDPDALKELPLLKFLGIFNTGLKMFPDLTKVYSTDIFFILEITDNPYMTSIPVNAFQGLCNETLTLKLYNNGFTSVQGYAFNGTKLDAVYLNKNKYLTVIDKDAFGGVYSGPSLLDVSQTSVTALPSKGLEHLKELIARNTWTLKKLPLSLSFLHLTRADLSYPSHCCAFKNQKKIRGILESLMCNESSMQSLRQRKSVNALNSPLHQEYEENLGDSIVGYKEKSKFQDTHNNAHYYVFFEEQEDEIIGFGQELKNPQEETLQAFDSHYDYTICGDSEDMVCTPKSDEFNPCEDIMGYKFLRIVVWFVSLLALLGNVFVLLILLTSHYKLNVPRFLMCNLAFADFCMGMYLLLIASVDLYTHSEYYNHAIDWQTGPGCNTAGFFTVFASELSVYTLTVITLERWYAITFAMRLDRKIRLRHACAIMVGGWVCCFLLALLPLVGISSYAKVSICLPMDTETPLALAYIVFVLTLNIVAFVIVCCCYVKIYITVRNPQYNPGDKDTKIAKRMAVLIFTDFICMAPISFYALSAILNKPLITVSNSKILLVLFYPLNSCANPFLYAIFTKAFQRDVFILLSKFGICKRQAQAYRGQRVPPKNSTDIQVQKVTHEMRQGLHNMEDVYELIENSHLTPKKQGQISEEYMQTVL

For `CNC(=O)Oc1c(C(C)(C)C)cc(C)cc1C(C)(C)C`, the result in [1], in [4], in assay [7] and in [9] was inactive. Also, the Potency result in [2], in assay [3], in [5], in assay [6], in [8] and in assay [10] was “inactive” in each case. In addition, the Potency result in assay [11], in [12], in [13], in assay [14], in assay [15] and in [16] was “inactive” each time. Also, the Potency result in [17] is “inactive”.

As to `COC(=O)C(c1ccccc1)C1CCCCN1` (stereo unspecified), the result in assay [1], in assay [19], in assay [4], in [7] and in [9] was inactive. For the same compound, the Potency result in assay [2], in [18], in [3], in assay [5], in assay [6] and in [8] was “inactive” each time. Besides, the Potency result in assay [10], in assay [11], in assay [12], in [13], in assay [14] and in assay [20] was “inactive” in each case. The Potency result in assay [15], in assay [16] and in assay [17] was “inactive” each time.

Regarding `C[C@]12CC[C@H]3[C@@H](CCC4=CC(=O)CC[C@@]43C)[C@@H]1CC[C@@H]2C(=O)O`, the result in assay [1], in assay [4], in assay [7] and in assay [9] was inactive. Moreover, the Potency entry in assay [2], in assay [18], in assay [3], in assay [5], in assay [6] and in [8] was “inactive” in each case. For the same compound, the Potency result in assay [11], in assay [12], in [13], in assay [14], in assay [16] and in [17] was “inactive” throughout.

For the compound `COP(N)(=S)Oc1ccccc1C(=O)OC(C)C` (stereo unspecified), the outcome in assay [1], in assay [4] and in assay [7] was inactive. In addition, the Potency result in assay [2], in [18], in assay [3], in assay [5], in assay [6] and in assay [8] was “inactive” each time. The Potency result in [11], in assay [12], in assay [13], in assay [14], in assay [20] and in [15] was “inactive” throughout. Besides, the Potency entry in [16] and in [17] was “inactive” throughout.

As for `CC(C)(C)NCC(O)c1cc(Cl)c(N)c(Cl)c1` (stereo unspecified), the outcome in [1], in [19], in [4], in assay [7] and in assay [9] was inactive. Also, the Potency result in assay [2], in assay [3], in [8], in assay [10], in assay [11] and in [12] was “inactive” each time. Besides, the Potency result in [13], in [14] and in assay [16] was “inactive” in each case. Besides, the results for the Potency in [5] and in assay [17] were 11.9 µM (active) and 21.1 µM (active), respectively.

Regarding `O=C1OC(CCN2CCCCC2)OC1(c1ccccc1)c1ccccc1` (stereo unspecified), the result in assay [1], in assay [4] and in [7] was inactive. Moreover, the Potency result in [2], in assay [18], in assay [3], in [6], in [10] and in assay [11] was “inactive” in each case. Moreover, the Potency entry in assay [12], in assay [13], in assay [14], in [20], in [15] and in [16] was “inactive” throughout. In addition, the Potency entry in [17] was “inactive”.

Regarding `Fc1cc(Br)ccc1CBr`, the outcome in [1], in [4], in [7] and in assay [9] was inactive. For the same compound, the Potency result in assay [2], in [18], in [5], in [6], in assay [8] and in assay [10] was “inactive” each time. For the same compound, the Potency result in [11], in assay [12], in assay [13], in assay [14], in assay [20] and in assay [16] was “inactive” throughout. In addition, in [17], the Potency entry was “inactive”.

With `O=C(Nc1ccccc1)c1ccccc1I`, the result in assay [1], in assay [4], in assay [7] and in assay [9] was inactive. The Potency entry in assay [2], in [18], in assay [5], in assay [11], in [13] and in assay [14] was “inactive” throughout. The Potency entry in [15] and in assay [17] was “inactive” each time.
